# VDR inhibitor – blocks the human vitamin D receptor; 400,000 compounds, 0.93% hits; P11473; Potency, µM, for the others: max response, negative = inhibition, most hits filed as inhibitors; VDR-SRC2-3 peptide fluorescence polarization, 2 h; AID 504847
# Target sequence (P11473 whole entry, looked up): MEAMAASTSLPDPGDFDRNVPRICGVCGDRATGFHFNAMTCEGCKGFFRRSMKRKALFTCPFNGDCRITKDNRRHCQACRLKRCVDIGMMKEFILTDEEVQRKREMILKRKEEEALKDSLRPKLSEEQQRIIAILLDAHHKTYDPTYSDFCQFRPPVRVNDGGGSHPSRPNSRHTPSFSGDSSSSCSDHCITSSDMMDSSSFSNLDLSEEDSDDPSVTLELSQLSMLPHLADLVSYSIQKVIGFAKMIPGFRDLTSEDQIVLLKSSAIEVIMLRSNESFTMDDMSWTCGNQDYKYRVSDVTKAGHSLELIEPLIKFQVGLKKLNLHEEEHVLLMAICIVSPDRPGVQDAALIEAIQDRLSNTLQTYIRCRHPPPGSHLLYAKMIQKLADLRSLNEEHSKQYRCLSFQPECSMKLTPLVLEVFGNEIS
#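 VDR–SRC2-3 interaction, FP format. Cmpds 23 nl via pintool, brief spin, 2 h ambient incubation.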
# ALOX12 inh – inhibitors of human 12S-lipoxygenase ALOX12 | P18054 | purified 12hLO, xylenol orange hydroperoxide absorbance | Potency, µM (doses to about 108 µM), inactives show top-dose activity change, negative = inhibition, most hits filed as inhibitors | 580,000 compounds, 1.1% hits | AID 1671190
#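 Purified human 12hLO at 150 nM in 25 mM Hepes, 0.01% Triton X-100, pH 7.0, preincubated 15 min at room temperature with compound. Reaction started with 40 uM arachidonic acid, 30 min at room temperature. Hydroperoxide measured by Fe-xylenol orange, 573/405 nm absorbance ratio.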
# Sfp inh – blocks B. subtilis Sfp PPTase activity; Q9F4F7; Biochemical Sfp PPTase activity, qHTS; Potency, µM, inactives show largest response in the series, negative = inhibition, most hits filed as inhibitors; 310,000 compounds, 3.5% hits;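 note: the enzyme is Sfp with the accession as filed and its product quenches rhodamine fluorescence; 0% = enzyme reaction without inhibitor and -100% = no enzyme wells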
#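 Sfp 15 nM + cpd, 15 min RT; start w/ rhodamine-CoA 5 uM, BHQ-2-YbbR 12.5 uM (final); 50 mM Hepes pH 7.6, 10 mM MgCl2, 0.01% NP-40, 0.01% BSA; read 525/598 nm at 0 and 30 min.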
# PLK1 PBD block – inhibitors of human PLK1 polo-box domain binding; P53350; 360,000 compounds, 2.8% hits; Plk1 PBD binding of FITC phosphopeptide, fluorescence polarization; Potency, µM, without a hit: max response, negative = inhibition, most hits filed as inhibitors; AID 720504; note: series mostly up to about 57 µM; nearly all actives have a fitted effect of over 65% in size
# Active calls of the source: *; ? = inconclusive; · = not tested or not shown; ! = not active in a repeat; [ ] = another dose, or the depositor's remark. Compounds with a hit are over-represented: about 4.2% of the library has one in this group of screens. Calls come from the whole dose curve; as a rule, active = well fitted curve in the direction sought with a large enough effect; inconclusive = small, poorly fitted or top-dose-only effect, or another doubt; inactive = no such curve, though single readings can be large; an effect the other way counts as inactive or inconclusive. Unless noted, % is set by controls: 0 for no effect and ±100 for the full control effect; potency is the fitted concentration of half-maximal effect.
SMILES,VDR inhibitor,ALOX12 inh,Sfp inh,PLK1 PBD block
CCc1cc(-c2n[nH]c(=S)n2N)n(C)n1,-18%,?,40µM*,-5%
O=C(/C=C/c1ccco1)Nc1nc(-c2ccc(F)c(F)c2)cs1,-24%,·,22µM*,-4%
Cc1ccc(C(=O)CSc2n[nH]c(C)n2)cc1,?,-23%,89µM*,30µM*
Cn1ccnc1Sc1ccccc1[N+](=O)[O-],7%,-4%,-8%,?
COc1ccccc1Cc1c(-c2ccco2)nc2ccc(Br)cn12,·,18µM*,·,13µM*
O=C(NCc1n[nH]c(=S)n1-c1ccc(F)cc1)c1ccc(S(=O)(=O)N2CCOCC2)cc1,-21%,-13%,45µM*,?
CCC(C)(C)C1CCC(=NNC(=S)Nc2ccccc2)CC1 (centres undefined),-13%,?,4%,-3%
CCNC(=O)CCn1nc(-c2ccc(C)cc2)c2ccccc2c1=O,-3%,0%,4%,30µM*
CC(C)c1ccc(SCc2noc(C(=O)NCC3CCCO3)c2C(=O)O)cc1 (centres undefined),-24%,-16%,100µM*,-11%
CC(C)C(=O)NNc1nc2ccccc2s1,4%,1%[57.4 µM],19%,-5%
O=C(O)c1cccnc1Sc1ccccc1Cl,24%,4%,-4%,-1%
COc1ccc(/C=C/C(=O)c2ccccc2)cc1COc1ccccc1F,10%,6%,89µM*,0%
CCOC(=O)N1CCN(C(=O)c2nn3c(C(F)(F)F)cc(-c4cccs4)nc3c2Cl)CC1,·,-33%,·,·
COc1ccc(/C=C/C(=O)Nc2c(C(=O)O)[nH]c3ccccc23)cc1OC,?,-17%,10%,27µM*
COc1cc(/C=C/C(=O)N[C@@H](Cc2c[nH]c3ccccc23)C(=O)O)ccc1O,-12%,5%,10%,-6%
C/C(=N/NS(=O)(=O)c1cc(C)ccc1C)c1ccncc1,?,?,-5%,15µM*
O=C(O)C1Nc2c(cccc2C(F)(F)F)C2C=CCC12 (centres undefined),·,·,50µM*,·
O=C(O)COc1ccc(S(=O)(=O)N2CCCC2)cc1,3%,-2%,24%,1%
O=C(O)Cn1c(=O)c2c3c(sc2n(Cc2ccccc2)c1=O)CCCC3,-26%,-3%,8%,-17%
O=C1NC(=S)SC1=Cc1ccccn1,·,?,·,-9%
Nc1nc(C(=O)N2CCOCC2)nn1S(=O)(=O)c1ccccc1,3%,?,1%,1%
COCCCn1c(C(=O)N2CCOCC2)cc2c(=O)n3ccccc3nc21,17%,2%,19%,-6%
CCS(=O)(=O)N1CCc2cc(C(=O)Nc3cccc(Cl)c3C)ccc21,8%,-8%,·,·
CCNC(=O)CC1SC(=Nc2ccccc2C)N(C)C1=O (centres undefined),-5%,-9%,4%,-3%
CN(C)CCN=Cc1c(O)n(-c2ccc(S(=O)(=O)N3CCOCC3)cc2)c(=O)c2ccccc12,12%,13%,·,-16%
SMILES,VDR inhibitor,ALOX12 inh,Sfp inh,PLK1 PBD block
CCOC(=S)N/C(=N\S(=O)(=O)c1ccc(C)cc1)c1ccccc1,-13%,?,22µM*,24µM*
COc1ccc(-c2noc([C@@H]3CCCN3C(=O)c3ccc(C#N)cc3)n2)cc1OC,·,25µM*,·,·
Cc1ncc(CN2CCCC(C(=O)Nc3ccc(-c4ccco4)cc3)C2)cn1 (centres undefined),-10%,4%,32µM*,-13%
CC(C)(C)c1ccc(-c2cc(C[C@H]3CNCC[C@H]3CC(=O)N3CCC(n4c(=O)[nH]c5ccccc54)CC3)no2)cc1,·,32µM*,·,·
Cc1ccc(OC2(C(=O)NC(C)c3nn[nH]n3)CCNCC2)cc1 (centres undefined),·,-7%,·,·
COc1cccc(CCC(=O)N(C)C2CCCN(Cc3ccccc3F)C2)c1 (centres undefined),-10%,-2%,11%,-14%
CC(C)(C)c1csc(NC(=O)CCS(=O)(=O)c2ccc(F)cc2)n1,·,-1%,·,1%
C#CCOCCOCCOCCNc1nc(N2CCN(C(=O)[C@H](CC(N)=O)n3cc(C(N)[C@H](C)CC)nn3)CC2)nc(N2CCN(C(=O)[C@H](CC(N)=O)n3cc(C(N)[C@@H](C)CC)nn3)CC2)n1 (some centres undefined),-12%,0.63µM*,·,-4%
Cc1nc2c(nnn2Cc2ccccc2)c(=O)[nH]1,?,?,3%,4.7µM*
CCOc1ccc(CNC(=O)c2sc3ncnc(N(C)C4CCCCC4)c3c2C)cc1,9%,-24%,·,·
O=S(=O)(c1ccc(NC(=S)NC23CC4CC(CC(C4)C2)C3)cc1)N1CCCCC1,·,45µM*,·,-9%
CNc1nc(C)c([N+](=O)[O-])c(Nc2ccc(OC)cc2)n1,?,-17%,7%,12µM*
Cn1cc(P(=S)(N2CCOCC2)N2CCOCC2)cc1P(=O)(N1CCOCC1)N1CCOCC1,?,0%,50µM*,13µM*
CN(CC(=O)Nc1cccc(F)c1)C(=O)CCSc1ccc(F)cc1,-15%,?,·,-11%
CCn1cc(C(=O)NCc2ccc(C)o2)c2cc(OC)c(OC)cc2c1=O,-16%,0%,35µM*,-4%
CN(C)/C=N/C(=S)Nc1ccc(Cl)c(Cl)c1,?,?,-2%,24µM*
Cc1occc1-c1nnc(SCC(=O)NCC2CCCO2)n1C (centres undefined),-19%,9%,2%,30µM*
Cc1cnc(C(=O)OCc2ccc(-c3ccccc3C#N)cc2)cn1,·,1%,·,·
O=C1OC2(c3ccccc31)c1ccccc1-c1ccccc12,-1%,13%,·,-4%
Cn1c(C(=O)N[C@@H](C(=O)O)c2ccccc2)cc2cc(Cl)ccc21,?,?,6%,-12%
O=C(Cn1nc(CNc2ccc(Br)cc2)[n+]2c1CCCCC2)c1ccc([N+](=O)[O-])cc1,-18%,?,56µM*,-16%
O=C(O)/C=C/C(=O)NNc1ncnc2ccccc12,5%,?,56µM*,-6%
Cc1sc(NC(=O)c2cccs2)c(C(N)=O)c1C,-20%,?,40µM*,21µM*
COC(=O)C1=C(C)N(Cc2ccccc2)C(=S)N[C@H]1c1ccccc1,-6%,?,-8%,3%
O=C(c1ccccc1)N1CCC(c2nn(-c3ccc(Cl)cc3)c(=O)[nH]2)CC1,·,35µM*,·,·
O=C(NCCn1cccc1-c1nc(-c2ccc3c(c2)OCO3)no1)c1ccc(Cl)cc1,·,13µM*,·,·
COc1cc(C)c(-c2[nH]ncc2-c2csc(C)n2)c(O)c1,-13%,-12%,0%,30µM*
N#CCCN1CCN(C(=S)c2ccc(-c3ccc(Cl)c(Cl)c3)o2)CC1,-11%,?,50µM*,11µM*
O=C(/C=C/N1CCOCC1)c1ccc(-c2ccccc2)cc1,-14%,·,-8%,-4%
CCCn1c(-c2ccc(OC)cc2)nc2c(=O)n(C)c(=O)[nH]c21,4%,4%,13%,-1%
